Assay outcomes (PubChem BioAssay)
This is a sample that favours compounds with a hit; in the whole collection about 1.1% have one here.
Calb FLC: C. albicans growth inhibition with fluconazole, primary screen, CaCi-2 strain, Alamar Blue fluorescence. AID 1979, 2009. growth inhibition, % (concentration not given with the values). C. albicans CaCi-2 (fluconazole-resistant clinical isolate) + fluconazole, 48 h. 300,000 tested, 0.57% active;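 active = growth inhibition above about 58% in most replicates, limit read from the data, passing the limit was not always enough; inconclusive = exactly half the replicates above a set limit; inactive = most replicates below a set limit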;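 note: all wells also contain fluconazole at 8 µg/ml as a sub-toxic cotreatment; 0% = median of DMSO wells and 100% = median of geldanamycin control wells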
L929 necroptosis: inhibitors of zVAD-triggered necroptosis, primary screen, L929 cells | 220,000 tested, 0.38% active | AID 1377, 2008 | viability rescue, % at 10 µM | L929 zVAD necroptosis rescue, ATP luminescence, 24 h; with zVAD 60 µM;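 active = activation, scaled between plate controls, above about 75%, limit read from the data; inactive = activation under that limit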;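 note: 0% = zVAD with DMSO and 100% = DMSO alone without zVAD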
HIF activator: HIF pathway transcriptional activators, primary screen, cell-based, U2OS HRE-luciferase, luminescence | U2OS HRE-luciferase reporter; normalized: DMSO 0%, desferrioxamine 100% | 300,000 tested, 0.32% active | activation, % at 7.5 µM (by protocol);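 active = mean activation of at least 10% of the iron chelator positive control signal, with at least half of replicates also reaching 10%; inconclusive = mean and replicate majority disagree about reaching 10%; inactive = mean and most replicates under 10%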
TNF death inh: inhibitors of TNF-alpha triggered necroptosis, primary screen, cell-based, Jurkat FADD-/-, single concentration. Jurkat FADD-/- TNF necroptosis rescue, ATP luminescence, 24 h; 0 = TNF only, 100 = no-TNF cells. 220,000 tested, 0.068% active. activation (protection from cell death), % at 10 µM;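 active = activation, meaning protection from cell death, of at least 50% relative to plate controls; inactive = activation below 50%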;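 note: necroptosis triggered by 40 ng/mL TNF-alpha added together with compound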
zVAD death conf: inhibitors of zVAD-triggered necroptosis in L929, confirmation, L929 cells, duplicate runs; AID 463117, 2010; shares compounds with L929 necroptosis; 760 tested, 16% active; L929 zVAD-induced necroptosis rescue, ATP luminescence, 24 h; activation (protection from necroptosis), % at 10 µM;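 active = mean protection from necroptosis of at least 50% over duplicate tests; inactive = mean protection below 50%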;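 note: 0% = cells with zVAD alone and 100% = vehicle cells without zVAD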
* hit, by the source's call; ? = inconclusive; . = no result shown.

SMILES	Calb FLC	L929 necroptosis	HIF activator	TNF death inh	zVAD death conf
O=C(NC12CC3CC(CC(C3)C1)C2)c1ccc(-c2ccc(Cl)cc2)o1	14.1	81.6*	5.7	3.6	1.8
CC1CCCC(NC(=O)CCNS(=O)(=O)c2ccc(Br)cc2)C1C (centres undefined)	-16.2	77.3*	0.2	0.7	6.6
CCOC(=O)/C(C)=N/NC(=O)c1ccc([N+](=O)[O-])cc1	-19.4	1.2	0.0	0.6	.
CCN(CC(=O)NC1CCS(=O)(=O)C1)S(=O)(=O)c1cc(Br)ccc1Br (centres undefined)	1.7	.	-0.3	.	.
CCOC(=O)C1=C(c2ccccc2)NC(SCC(N)=O)=C(C#N)C1c1cccnc1 (centres undefined)	32.3	0.1	-0.8	-1.2	.
O=C(NCCCN1CCCCC1)c1ccc2c(=O)n(CCc3ccccc3)c(=O)[nH]c2c1	-0.6	80.2*	1.2	-3.5	1.5
Cc1ccc(CCNC(=O)CCn2c(=O)c3cccn3c3ccc(F)cc32)cc1	19.4	.	0.7	.	.
CCSC1=N/C(=C\c2ccc(OC)cc2)C(=O)N1	-2.7	2.6	0.6	1.7	.
Cc1nc2ccccc2nc(=O)c1NNc1ccccc1	-24.5	76.5*	2.0	4.7	3.2
Cc1ccc(S(=O)(=O)CCC(=O)OCC(=O)N(Cc2ccccc2)C(C)C)cc1	7.2	.	0.8	.	.
CC(C)OC(=O)N(C)c1ccc(C(O)(C(F)(F)F)C(F)(F)F)cc1	-0.5	77.1*	0.2	-1.7	8.7
COc1cccc(C(=O)C2=NN(C(C)=O)CC2c2ccco2)c1 (centres undefined)	3.9	-0.8	-0.7	0.7	.
CCc1nc2oc3ccccc3c(=O)c2cc1C(=O)OC	-9.0	.	0.8	.	.
COc1ccccc1NC(=O)/C(=N/OCc1ccc(C#N)cc1)C(C)=O	-16.3	75.9*	-0.2	-1.1	0.9
CCOC(=O)Nc1nnc(-c2ccccc2OC)s1	-2.3	0.5	0.6	-0.3	.
Cc1cccnc1NC(=O)Nc1ccc(F)cc1	-16.0	81.9*	1.7	-0.5	3.1
CCC1C(=O)NCCN1C(=O)c1ccc2nc(Cc3cccc(Cl)c3)oc2c1 (centres undefined)	-1.5	.	0.3	.	.
O=C(O)c1ccc(S(=O)(=O)N2CCN(c3ccccn3)CC2)cc1	2.4	.	-0.1	.	.
Cc1cc(NC(=O)c2cccc(Oc3ccccc3)c2)n[nH]1	95.9*	78.0*	2.7	13.1	5.1
Cc1ccc(NC(=O)COc2ccc(-c3nnco3)cc2)cc1S(=O)(=O)N1CCOCC1	-1.7	78.4*	0.0	-0.1	2.5
O=Nc1c2ccc[nH]c-2c2ccc([N+](=O)[O-])cc12	-11.8	75.3*	0.0	0.7	0.1
COc1ccccc1CC(=O)N1CCN(S(=O)(=O)c2ccccc2)CC1	0.9	.	-0.3	.	.
O=c1[nH]c2ccccc2nc1/C=C/c1ccccc1	9.7	78.1*	3.5	1.1	29.3
COC(=O)c1ccc(NC(=O)c2cccc(C)c2[N+](=O)[O-])cc1	-16.8	84.6*	0.7	3.7	2.8
NS(=O)(=O)c1ccc(N/C=C/C(=O)c2ccc(Br)cc2)cc1	19.1	75.9*	2.5	-1.4	15.5
SMILES	Calb FLC	L929 necroptosis	HIF activator	TNF death inh	zVAD death conf
CCOc1ccc2nc(NC(=O)C3CCCN(S(=O)(=O)c4cccs4)C3)sc2c1 (centres undefined)	11.1	88.3*	-0.1	1.1	5.1
CCC(=O)N(CCc1ccc(OC)c(OC)c1)Cc1cc2ccc(C)cc2n2nnnc12	11.5	0.6	-0.3	1.1	.
Cc1[nH]n(-c2ccccc2)c(=O)c1C=NC1CCCCCC1	22.0	79.5*	0.4	3.0	34.0
CCS(=O)(=O)c1ccc(-c2cccc(NC(=O)COc3ccc(Cl)cc3)c2)nn1	57.0	.	-0.2	.	.
S=c1nc(-c2sccc2OCc2ccc(Cl)cc2Cl)[nH][nH]1	11.7	-0.7	-0.5	-3.8	.
O=c1[nH]c2ccccc2nc1/C=C/c1ccc(O)cc1	-6.0	81.4*	1.6	-6.2	82.2*
O=C(/C=C/c1ccc(OCCCF)cc1)N1CCOCC1	12.1	.	2.4	.	.
Cc1cc(-c2n[nH]c(=S)n2/N=C/c2cccs2)n[nH]1	-14.7	0.9	-0.2	0.1	.
CCOc1cc(/C=C(\C#N)c2[nH]nc(N)c2C#N)ccc1O	0.0	81.4*	-0.5	2.1	39.3
Cc1cccc(N(Cc2ccccc2)C(=O)c2cccc(S(=O)(=O)N3CC(C)OC(C)C3)c2)c1 (centres undefined)	7.2	.	-1.9	.	.
CC(=O)Nc1ccc(/C=N/Nc2nc3ccccc3s2)cc1	0.7	82.0*	1.8	62.6*	82.5*
CCN(CC)S(=O)(=O)c1ccc(/C=C/C(=O)OCC(=O)N(C(C)C)C(C)C)cc1	-4.3	3.1	-0.4	-0.4	.
COc1ccc(N=Cc2c(O)[nH]c3ccccc23)cc1	4.8	77.3*	1.2	-1.6	76.4*
Cc1ccc(Nc2cc(C)nn2-c2nc(C)cc(=O)[nH]2)cc1	79.9*	77.7*	216.4*	9.2	52.5*
O=C(N/N=C/c1cc(Cl)ccc1O)c1ccc(Br)cc1	.	8.5	.	-5.3	.
O=C(Nc1ccccn1)C1COc2ccccc2O1 (centres undefined)	6.0	1.2	1.3	30.0	.
COc1ccc(-n2cnc3cc(NC(=O)c4ccco4)ccc32)cc1	28.3	82.6*	-0.4	3.5	47.3
CSc1nc2ccc(Nc3nc(N4CCOCC4)nc(N4CCOCC4)n3)cc2s1	.	84.1*	.	0.9	1.8
CN(Cc1ccccc1)c1nc(N)nc(Cl)c1C=O	-9.2	-1.6	-0.2	-3.1	.
CC1=Nc2ccccc2N=C(NC(=O)/C=C/C(=O)O)C1c1ccccc1 (centres undefined)	-10.8	0.3	2.6	0.3	.
Cc1cnc(C(=O)N2CCc3c([nH]c4ccccc34)C2c2ccc(F)cc2)cn1 (centres undefined)	?	1.4	0.3	6.4	.
COc1ccc(/C=C2\N=C(SC)NC2=O)cc1	90.4*	90.7*	0.0	64.3*	76.9*
CCC(=O)Oc1ccc(-c2cnc3ccccc3n2)cc1	-49.4	89.2*	1.2	-3.0	39.3
O=c1[nH]c(C2CCCN(S(=O)(=O)c3ccc(F)cc3)C2)nc2c1nnn2Cc1ccc(F)cc1 (centres undefined)	-4.5	.	0.0	.	.
CC(C)Oc1ccc2c(=O)c(-c3ccccc3)coc2c1	.	4.3	3.0	0.7	.
C=CCOc1ccc(/C=C/C(C)=N\O)cc1	-14.3	78.9*	2.4	1.2	10.1
CSc1ncc(C(=O)Nc2cccc(C)c2C)c(C)n1	25.2	.	1.3	.	.
Cc1ccc(CN2CCS(=O)(=O)CC2)o1	9.2	82.7*	-0.7	13.6	5.4
Cc1c(NC(=O)CSCc2ccco2)c(=O)n(-c2ccccc2)n1C	-2.0	.	1.6	.	.
